Several values for one entry are separate records, joined by “and”; a condition that tells them apart may be missing. Equal values may be shown once. Where a structure was tested more than once in an assay, its records may differ in their call. Activity calls are given as the source filed them. How the source made its calls: active means hit-call score of the fitted dose curve at least 0.9, where 1 is the maximum; inactive means score below 0.9.
Experiments:
[1] = read-out: Collagen I, COL1A1 (gene 1277); experiment: BSK_hDFCGF_CollagenI: BioMAP Diversity Plus: hDFCGF Assay for Collagen I Biomarker Activity (AID 2284250); details: primary human foreskin fibroblasts
Method in brief: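 Collagen I quantified by ELISA 24 h after chemical dosing of human dermal fibroblast primary cells, with parallel SRB staining (0.1%, TCA-fixed, 560 nm) for overt cytotoxicity.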

[2] = read-out: Plasminogen activator inhibitor-1 (PAI1), SERPINE1 (gene 5054); experiment: BSK_KF3CT_PAI1: BioMAP Diversity Plus: KF3CT Assay for Plasminogen activator inhibitor-1 (PAI1) Biomarker Activity (AID 2284252); details: primary human keratinocytes with fibroblasts
Method in brief: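 PAI-1 levels quantified by ELISA after 24 h compound exposure of primary human skin keratinocytes co-cultured with fibroblasts. Activity is the gain relative to DMSO; cytotoxicity tracked in parallel cultures via SRB staining.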

[3] = read-out: Monocyte Chemoattractant Protein-1 (MCP1), CCL2 (gene 6347); experiment: BSK_IMphg_MCP1: BioMAP Diversity Plus: IMphg Assay for Monocyte Chemoattractant Protein-1 (MCP1) Biomarker Activity (AID 2284253); details: primary human endothelial cells with macrophages
Method in brief: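 ELISA readout of MCP-1 at 24 hours in IMphg co-cultures of venular endothelial cells and macrophages, normalised to DMSO; parallel cultures stained with sulforhodamine B for overt cytotoxicity.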

[4] = read-out: Interleukin-8 (IL8), CXCL8 (gene 3576); experiment: BSK_KF3CT_IL8: BioMAP Diversity Plus: KF3CT Assay for Interleukin-8 (IL8) Biomarker Activity (AID 2284254); details: primary human keratinocytes with fibroblasts
Method in brief: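 Using parallel SRB-stained cultures to flag overt toxicity, the study quantified IL-8 by ELISA in human keratinocyte–foreskin fibroblast co-cultures 24 h after dosing, with DMSO as negative control and baseline.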

[5] = read-out: Macrophage Inflammatory Protein-1 Alpha (MIP1a), CCL3 (gene 6348); experiment: BSK_IMphg_MIP1a: BioMAP Diversity Plus: IMphg Assay for Macrophage Inflammatory Protein-1 Alpha (MIP1a) Biomarker Activity (AID 2284255); details: primary human endothelial cells with macrophages
Method in brief: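 MIP-1a protein levels were quantified by ELISA after 24 h treatment of human endothelial cell–macrophage co-cultures, compared with DMSO. Parallel cultures were fixed with TCA and stained with 0.1% SRB to gauge overt cytotoxicity.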

[6] = read-out: Plasminogen activator inhibitor-1 (PAI1), SERPINE1 (gene 5054); experiment: BSK_MyoF_PAI1: BioMAP Diversity Plus: MyoF Assay for Plasminogen activator inhibitor-1 (PAI1) Biomarker Activity (AID 2284256); details: primary human lung fibroblasts;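 on outcome: PAI-1 protein level measured by ELISA in fibroblast cultures; PAI-1 read 24 h after compound addition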
Method in brief: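 In this multiplexed primary-cell system, fibroblasts from human lung received compound for 24 h before ELISA detection of PAI-1; overt toxicity was checked by SRB (0.1%, TCA-fixed, 560 nm) in parallel wells.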

[7] = read-out: CD69, CD69 (gene 969); experiment: BSK_IMphg_CD69: BioMAP Diversity Plus: IMphg Assay for CD69 Biomarker Activity (AID 2284257); details: primary human endothelial cells with macrophages
Method in brief: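 Readout is ELISA for CD69 in primary human venular endothelial cell/macrophage co-culture, taken at 24 h post-dosing. SRB staining of parallel cultures gauged overt cytotoxicity; signal increase versus DMSO defined activity.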

[8] = read-out: Eotaxin 3, CCL26 (gene 10344); experiment: BSK_BF4T_Eotaxin3: BioMAP Diversity Plus: BF4T Assay for Eotaxin 3 Biomarker Activity (AID 2284258); details: primary human bronchial epithelial cells with fibroblasts
Method in brief: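 ELISA measurement of Eotaxin-3 after 24 h chemical exposure in a bronchial epithelial/dermal fibroblast co-culture, with DMSO as baseline. Parallel SRB staining (0.1% SRB after 10% TCA fixation, 560 nm) flagged overt cytotoxicity.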

[9] = read-out: Monocyte Chemoattractant Protein-1 (MCP1), CCL2 (gene 6347); experiment: BSK_BF4T_MCP1: BioMAP Diversity Plus: BF4T Assay for Monocyte Chemoattractant Protein-1 (MCP1) Biomarker Activity (AID 2284259); details: primary human bronchial epithelial cells with fibroblasts
Method in brief: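 MCP-1 ELISA readout taken 24 h after dosing in the BF4T system (bronchial epithelial cells plus dermal fibroblasts). Parallel SRB total-protein staining flagged cytotoxicity; DMSO served as baseline, positive fitting direction.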

[10] = read-out: Interferon-inducible T-cell alpha chemoattractant (ITAC), CXCL11 (gene 6373); experiment: BSK_hDFCGF_ITAC: BioMAP Diversity Plus: hDFCGF Assay for Interferon-inducible T-cell alpha chemoattractant (ITAC) Biomarker Activity (AID 2284251); details: primary human foreskin fibroblasts
Method in brief: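 Chemical dosing of primary human foreskin fibroblast cultures preceded ELISA measurement of I-TAC at 24 h. Response was analysed in the positive direction using DMSO as baseline, while parallel SRB staining measured cytotoxicity.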

SMILES | outcome [1] | outcome [2] | outcome [3] | outcome [4] | outcome [5] | outcome [6] | outcome [7] | outcome [8] | outcome [9] | AC50 [1] | AC50 [10] | AC50 [8] | AC50 [6] | outcome [10] | AC50 [2] | AC50 [3] | AC50 [4] | AC50 [9] | AC50 [7]
O=C(O)C(F)(F)C(F)(F)C(F)(F)F | inactive | inactive | inactive | inactive | inactive | inactive | inactive | inactive | inactive |  |  |  |  |  |  |  |  |  | 
N=C(N)C(F)(F)C(F)(F)C(F)(F)C(F)(F)C(F)(F)C(F)(F)C(F)(F)F | inactive | inactive | inactive | inactive | inactive | inactive |  | inactive | inactive | 30 µM (active) | 57.6 µM (active) and 52.7 µM (active) | 38.9 µM (active) |  |  |  |  |  |  | 
FC(F)(F)C(F)(F)C(F)(F)C(F)(F)C(F)(F)C(F)(F)CCS | inactive | inactive | inactive | inactive | inactive | inactive |  | inactive | inactive |  |  |  | 79.5 nM (active) |  |  |  |  |  | 
O=C(O)C(F)(F)C(F)(F)C(F)(F)C(F)(F)F | inactive | inactive | inactive | inactive | inactive | inactive |  | inactive | inactive |  |  |  |  | inactive |  |  |  |  | 
OCC(F)(F)C(F)(F)C(F)(F)C(F)F | inactive | inactive | inactive | inactive | inactive | inactive |  | inactive | inactive |  |  |  |  | inactive | 1.23 µM (active) |  |  |  | 
O=C(O)C=C(C(F)(F)F)C(F)(F)F | inactive | inactive | inactive | inactive | inactive | inactive | inactive | inactive | inactive |  |  | 10.8 µM (active) |  |  |  | 42.6 µM (active) |  |  | 
FC(F)(I)C(F)(F)C(F)(F)C(F)(F)I | inactive |  | inactive | inactive | inactive |  |  | inactive |  |  | 29.2 µM (active) and 46.2 µM (active) and 52 µM (active) | 57.1 µM (active) and 50.6 µM (active) | 55.6 µM (active) and 46 µM (active) and 56.7 µM (active) |  | 52.5 µM (active) and 47 µM (active) and 54.9 µM (active) |  | 45.8 µM (active) and 47.4 µM (active) | 38 µM (active) and 42.1 µM (active) and 42.5 µM (active) | 
FC(F)(F)C(F)(F)C(F)(F)C(F)(F)C(F)(F)C(F)(F)C(F)(F)C(F)(F)F | inactive | inactive | inactive | inactive | inactive | inactive |  | inactive | inactive |  |  |  |  | inactive |  |  |  |  | 
FC1CC(F)(F)C(F)(F)C1(F)F (centres undefined) | inactive | inactive | inactive | inactive | inactive | inactive |  | inactive | inactive |  |  |  |  | inactive |  |  |  |  | 
OCC(F)(F)C(F)(F)C(F)(F)F | inactive | inactive | inactive | inactive | inactive | inactive |  | inactive | inactive |  |  |  |  | inactive |  |  |  |  | 
C=C(C)C(=O)OCC(F)(F)C(F)(F)C(F)(F)F | inactive | inactive | inactive | inactive | inactive | inactive |  | inactive | inactive |  |  |  |  | inactive |  |  |  |  | 
FC(F)(F)C(F)(F)C(F)(F)C(F)(F)C(F)(F)C(F)(F)CC1CO1 (centres undefined) | inactive | inactive | inactive | inactive | inactive | inactive | inactive | inactive | inactive |  |  |  |  |  |  |  |  |  | 
C=CC(=O)OCC(F)(F)C(F)(F)C(F)(F)C(F)(F)COC(=O)C=C | inactive |  |  |  | inactive |  |  |  |  |  |  | 21.9 µM (active) and 30 µM (active) | 15.4 µM (active) and 16.7 µM (active) |  | 23.3 µM (active) and 43 µM (active) | 30 µM (active) | 17.3 µM (active) and 18.9 µM (active) | 11.2 µM (active) and 15.5 µM (active) | 30 µM (active)

Reference: PubChem BioAssay (EPA / NIEHS)
